Screening data: PubChem BioAssay, National Center for Advancing Translational Sciences (NCATS)
Most compounds without a hit are left out; they make up all but 18% or so of the library.
IL-1B inflam inh – inhibitors of inflammasome signaling (IL-1 beta secretion). activity change, % at 57.5 µM. THP-1 LPS/ATP IL-1B secretion, AlphaLISA, 16 h; hits give low values. 4.7% of 360,000 active; in the data active = activity change below about -50%; inconclusive = mostly about -30% to -49%
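THP-1 cells pretreated 1 hr with compounds (up to 57.5 uM final), then stimulated with LPS (250 ng/mL final) plus ATP (1.25 mM final); secreted IL-1B measured by AlphaLISA after 16 hr, decreased signal indicating inhibition.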
DT40 TDP1 no CPT – qHTS for Inhibitors of human tyrosyl-DNA phosphodiesterase 1 (TDP1): qHTS in cells in absence of CPT; DT40 Tdp1-/- hTDP1 cells, no CPT, ATP luminescence, 48 h; Potency, µM (series often up to 46.2 µM), inactives show top-dose activity change, negative = growth inhibition, actives largely listed as inhibitors; 15% of 420,000 active; AID 686978, 2013; also: potency is read from the fitted curve at half-maximal effect; nearly all actives have a fitted effect of over 55% in size
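Growth kinetics read by CellTiter-Glo luminescence after ≥48 hr at 37 °C. Cells: DT40 Tdp1-/- stably carrying human TDP1, 400 per well, compound exposure in the absence of CPT (DMSO vehicle).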
LDHA block – inhibitors of human lactate dehydrogenase A; P00338; purified LDHA, NADH/diaphorase-resazurin fluorescence; hits give low values; activity change, % (values are at about 110 or 230 µM); 0.15% of 480,000 active; AID 1347041; in the data active = activity change below about -30%; inconclusive = mostly about -25% to -30%;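 also: plate controls were DMSO wells for no effect and wells without enzyme for full effect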
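LDH5 2 nM; NADH 0.06 mM, pyruvate 0.2 mM; 200 mM Tris pH 7.4, EDTA, Tween-20; 5 min RT. Detection: diaphorase 0.133 mg/mL + resazurin 37 µM, fluorescence ex540/em590 at 0 and 20 min; normalized to enzyme-free and DMSO wells.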
DT40 TDP1 CPT – growth inhibition of DT40 Tdp1-/-;hTDP1 cells with camptothecin (screen for TDP1 inhibitors); chicken DT40 Tdp1-/-;hTDP1 cells + 20 nM CPT, ATP luminescence, 48 h; Potency, µM (titrated, usually from 46.2 µM), inactives show at the highest dose activity change, negative = growth inhibition, hits mostly inhibitors; 12% of 420,000 active; also: potency is read from the fitted curve at half-maximal effect; nearly all actives have a fitted effect of over 55% in size
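Chicken DT40 Tdp1-/- cells complemented with human TDP1, 400 cells/well, exposed to compounds plus 20 nM camptothecin for at least 48 h at 37 C; viability read as ATP content by CellTiter-Glo luminescence.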
RORgamma inh – inhibitors of mouse ROR gamma transcriptional activity | Drosophila S2 Gal4-RORgamma UAS-luciferase reporter, 20 h | P51450 | 5.4% of 310,000 active | AID 2551 | Potency, µM (titrated, usually from 53.6 µM), for the others: at the top dose activity change, negative = inhibition, usual class: inhibitors; also: potency is read from the fitted curve at half-maximal effect; nearly all actives have a fitted effect of over 60% in size
Target sequence (P51450 whole entry, looked up, the tested form may be a part): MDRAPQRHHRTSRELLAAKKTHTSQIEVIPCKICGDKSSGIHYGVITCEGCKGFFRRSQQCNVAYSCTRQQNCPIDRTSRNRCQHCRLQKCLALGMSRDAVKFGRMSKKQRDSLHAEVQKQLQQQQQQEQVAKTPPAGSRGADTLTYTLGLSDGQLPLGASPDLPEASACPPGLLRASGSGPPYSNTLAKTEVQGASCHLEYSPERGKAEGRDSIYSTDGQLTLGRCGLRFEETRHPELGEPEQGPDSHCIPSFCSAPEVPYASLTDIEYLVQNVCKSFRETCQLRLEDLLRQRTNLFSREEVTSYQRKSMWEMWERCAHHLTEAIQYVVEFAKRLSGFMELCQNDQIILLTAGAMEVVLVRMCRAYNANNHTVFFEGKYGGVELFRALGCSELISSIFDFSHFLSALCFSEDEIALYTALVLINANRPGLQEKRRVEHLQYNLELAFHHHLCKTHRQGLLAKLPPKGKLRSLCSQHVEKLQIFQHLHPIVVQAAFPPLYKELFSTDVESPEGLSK
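Luminescence from a UAS-regulated Photinus luciferase reporter in stably transfected Drosophila Schneider cells is measured; decreased signal marks ROR gamma inhibition. Fusion expression is induced by 700 uM copper sulfate for 20 hr.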
Gal4-VP16 FLuc – counter-screen for ROR gamma inhibitors: Gal4-VP16 reporter. 3.5% of 310,000 active. AID 2546. Potency, µM (series often up to 53.6 µM), without a hit: at the top dose activity, negative = inhibition, usual class: inhibitors. Drosophila S2 Gal4-VP16 UAS-luciferase, luminescence, 20 h;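 also: Gal4-VP16 expression switched on by copper sulfate through the metallothionein promoter; potency is read from the fitted curve at half-maximal effect; nearly all actives have a fitted effect of over 50% in size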
Active calls of the source: *; u = inconclusive; x = not tested or not shown; [ ] = remark or other dose. Unless noted, calls follow the shape of the dose curve; as a rule, active = well fitted curve in the direction sought with a large enough effect; inconclusive = small, poorly fitted or top-dose-only effect, or another doubt; inactive = no such curve, though single readings can be large; an effect the other way counts as inactive or inconclusive. Unless noted, % is scaled to controls: 0 for no effect and ±100 for the full control effect.

SMILES	IL-1B inflam inh	DT40 TDP1 no CPT	LDHA block	DT40 TDP1 CPT	RORgamma inh	Gal4-VP16 FLuc
COc1ccc(-c2noc(N3CCC(C(=O)Nc4cc(OC)ccc4OC)CC3)n2)cc1	-20	21µM*	-10	21µM*	20%	-9%
COc1ccc2c(c1)OC[C@H]1[C@H]2N2C(=O)c3ccc(C)cc3NC(=O)[C@@]2(C)[C@H]1c1ccccc1	u	u	-2	23µM*	x	x
CCOC(=O)N/N=C\c1ccc([N+](=O)[O-])s1	-1	23µM*	-7	16µM*	-14%	3%
O=C(Cn1cnc2cc(Cl)ccc2c1=O)N(C1CCCC1)C1CCS(=O)(=O)C1 (stereo unspecified)	x	x	1	x	x	x
CCOC(=O)c1ccc(Nc2nc3ccc(C(=O)c4ccccc4)cc3n3c(C)nnc23)cc1	x	-18%	-9	-22%	x	x
Cc1ccc(Cl)cc1N1CCN(C(=O)c2cc(S(=O)(=O)N3CCCCCC3)cn2C)CC1	x	u	1	u	x	x
Cc1nc2ccccn2c1-c1csc(Nc2cccc(O)c2)n1	-104*	1.6µM*	8	0.73µM*	4%	8%
Cc1ccc(OCCCOc2ccc(Cl)cc2/C=N/NC(=O)c2ccccc2)cc1C	x	x	1	x	x	x
COc1ccc2cc(C(=O)c3ccccc3)c(=O)oc2c1	-8	-9%	7	-21%	31%	-8%
NC(=O)C1=C[C@@H](c2ccc(C(F)(F)F)cc2)C[C@@H](OCc2ccc(CO)cc2)O1	-13	15µM*	-11	u	8%	1%
CC1CCC(CN2C(Nc3ccccc3)=NC[C@@H]2Cc2ccccc2)CC1 (stereo partly specified)	-23	7.3µM*	-2	u	x	x
CC1CCN(c2nc3c(c(=O)n(C)c(=O)n3C)n2CC(=O)C23CC4CC(CC(C4)C2)C3)CC1	x	x	-20	x	x	x
CCOc1ccccc1N=C1SCC(C)N1C(=O)C1CCN(c2ncnc3sc(C)c(C)c23)CC1 (stereo unspecified)	0	15µM*	1	21µM*	x	x
COc1ccc(CCN(Cc2cccs2)S(=O)(=O)c2ccc(S(=O)(=O)N3CCC(C)CC3)cc2)cc1OC	7	u	-3	-28%	-14%	-4%
CCc1ccc(NC(=O)Nc2c(N3CCCC3)c3ccccc3oc2=O)cc1	x	x	8	x	x	x
CC(C)(C)c1cc(NCc2cccnc2)n2ncc(-c3ccccc3)c2n1	x	x	3	x	x	x
C=C(C)COc1ccc2c(C)c(CCC(=O)N3CCC(C(N)=O)CC3)c(=O)oc2c1	x	x	11	x	x	x
COc1ccc(OC)c(Nc2ncnc3c2nc2n3CCCC2)c1	x	u	-7	9.2µM*	x	x
COc1ccc(NS(=O)(=O)Cc2ccccc2)cc1OC	0	-20%	6	-11%	-1%	-5%
CCc1nc2c(c(=O)c3ccccc3n2C)c(=O)n1C1CCCCCC1	-7	16µM*	-8	u	4%	12%
CN(C)c1ccc(/C=C/c2ccnc3ccc(-c4ccccc4)cc23)cc1	x	14µM*	2	u	x	x
CC(Sc1nnnn1C)C(=O)c1ccc(F)c(F)c1 (stereo unspecified)	x	x	-3	x	x	x
O=C(Nc1ccc(-c2nnnn2C2CC2)cc1)NC1CCCCCC1	x	x	5	x	x	x
CC1=C/C(=C/N(C)C)C(=O)O1	-1	u	1	-19%	-1%	-5%
CCc1ccc(S(=O)(=O)N(C(=O)Oc2ccccc2)c2ccc3oc(C)c(C(=O)OC)c3c2)cc1	x	2.9µM*	-6	3.7µM*	x	x
SMILES	IL-1B inflam inh	DT40 TDP1 no CPT	LDHA block	DT40 TDP1 CPT	RORgamma inh	Gal4-VP16 FLuc
N#CCCn1nc(-c2ccccc2)cc1Nc1ccccc1NC(=O)c1cccs1	-60*	-27%	-2	u	u	-12%
CC(C)c1ccc(C(C)NCCS(=O)(=O)c2ccc(Cl)cc2)cc1 (stereo unspecified)	-77*	12µM*	-4	21µM*	u	u
O=C(Nc1ccc(-c2noc(-c3ccccc3Br)n2)cc1)c1ccc(Br)o1	x	x	-10	x	x	x
Oc1cccc(/C=N/NC(=S)Nc2cccnc2)c1O	-96*	4.6µM*	18	2.3µM*	4.5µM*	5.6µM*
CCCCN(CCCC)C1=C(C(=O)c2ccccc2)N(CC)S(=O)(=O)c2ccccc21	x	26µM*	3	13µM*	x	x
CCOC(=O)c1ccccc1OC(=O)CS(=O)c1ccccc1[N+](=O)[O-] (stereo unspecified)	-28	u	6	u	-20%	-8%
Cn1c(=O)n(CCCOc2ccc(Cl)cc2)c2ccccc21	-14	18µM*	2	15µM*	2%	3%[0.365 µM]
COC(=O)c1c(NC(=O)C2CCCCC2)sc2c1CCN(C(C)C)C2	-30	u	-2	u	-16%	2%
O=C(NNC(=O)c1ccc2ccccc2c1O)c1cccs1	-8	u	25	18%	16µM*	u
N#Cc1cccc(NC(=O)Cn2nc3c(N4CCOCC4)nc4ccccc4n3c2=O)c1	x	x	-7	x	x	x
O=c1cc(C(F)(F)F)c2ccc(OS(=O)(=O)c3ccc4c(c3)CCC4)cc2o1	x	x	4	x	x	x
C[C@@H]1CCCCO[C@H](CN(C)C(=O)c2ccccc2)[C@@H](C)CN([C@H](C)CO)C(=O)c2cc(NC(=O)c3ccncc3)ccc2O1	19	12%	-1	8%	x	x
Cc1cc(C)c2c(-n3cccc3)nn(CC(=O)Nc3cc(Cl)ccc3C)c2n1	x	x	-2	x	x	x
COc1ccc(C2c3c(-c4ccccc4)n[nH]c3C(=O)N2c2ccc(C(=O)O)cc2)cc1 (stereo unspecified)	9	-1%	-3	1%	2%	4%
COc1ccc(Nc2nc(-c3cccs3)nc3ccccc23)c(OC)c1	-16	13µM*	1	16µM*	-3%	-6%
COc1ccc(-c2nc3cnc(N4CCNCC4)nc3n(CCc3ccccc3)c2=O)cc1	x	21µM*	x	u	0%	-3%
CSc1ccc(/C=C2N=C(/C=C/c3ccccc3)OC/2=O)cc1	x	x	-2	x	x	x
CCn1c(-n2nc(C)c(C)c2C)nc2c1c(=O)n(Cc1c(F)cccc1Cl)c(=O)n2C	x	x	-11	x	x	x
O=C(NC1CCCCC1)C(c1ccccc1F)n1c(=O)c(-c2ccco2)nc2ccccc21 (stereo unspecified)	-3	16µM*	3	u	x	x
CN(C)/C=C1/C=C(c2ccccc2)OC1=O	-53*	u	17	u	6%	-16%
